Data on 20 compounds can be found in PubChem BioAssay.

Assay [1] is described as follows: antimalarial activity against Dd2 strain (AID 2302;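 active = growth inhibition above 50% at the single 2 µM test dose, taken to imply half-maximal potency below 2 µM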;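 note: 0% = DMSO untreated growth and 100% = chloroquine plus artemisinin killed control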). The following applies: P. falciparum Dd2 in RBCs, LDH growth readout, 72 h; at 2 µM; hits give high values.
Assay [2] can be described thus: HepG2 cytotoxicity, primary screen, cytotoxicity control for P. falciparum antimalarial project, cell-based, ATP luminescence (AID 2303;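 active = inhibition above 50%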;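 note: 0% = DMSO wells and 100% = digitonin-killed cells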). The conditions noted are these: HepG2 viability, 24-48 h, at 10 µM, hits give high values.
Assay [3] has as its target L-lactate dehydrogenase (Plasmodium falciparum (isolate CDC / Honduras)) (UniProt Q27743). The assay is described as follows: PfLDH activity inhibition – cell lysate, 3D7 strain, counter-screen for P. falciparum growth inhibition project (AID 2304).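 Note: 0% = vehicle and 100% = reference inhibitor.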 The following applies: P. falciparum 3D7 crude extract, LDH APAD/NBT absorbance; at 2 µM; hits give high values. For orientation: Counterscreens check selectivity or assay interference.

A short description of assay [4]: inhibition of 3D7 malaria parasite growth – strain 3D7 (AID 2306).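 Note: 0% = DMSO wells and 100% = chloroquine plus artemisinin control wells.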 The following applies: P. falciparum 3D7 erythrocytic growth, LDH absorbance, 72 h; at 2 µM; hits give high values.
The target in assay [5] is Calcium-dependent protein kinase 1 (Plasmodium falciparum (isolate 3D7)) (UniProt P62344). The assay is described as follows: PfCDPK1 kinase inhibitors, biochemical, TCAMS library (AID 1159585; cut-off not given, nearly all actives have IC50 up to about 0.98 µM;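 note: inhibitors leave more ATP so luminescence rises with inhibition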). The following applies: recombinant PfCDPK1, Kinase-Glo ATP depletion luminescence. On the technique in general: Kinase-Glo measures the ATP left after a reaction by luminescence.
Sequence of Calcium-dependent protein kinase 1 (Plasmodium falciparum (isolate 3D7)) (P62344 whole entry, looked up): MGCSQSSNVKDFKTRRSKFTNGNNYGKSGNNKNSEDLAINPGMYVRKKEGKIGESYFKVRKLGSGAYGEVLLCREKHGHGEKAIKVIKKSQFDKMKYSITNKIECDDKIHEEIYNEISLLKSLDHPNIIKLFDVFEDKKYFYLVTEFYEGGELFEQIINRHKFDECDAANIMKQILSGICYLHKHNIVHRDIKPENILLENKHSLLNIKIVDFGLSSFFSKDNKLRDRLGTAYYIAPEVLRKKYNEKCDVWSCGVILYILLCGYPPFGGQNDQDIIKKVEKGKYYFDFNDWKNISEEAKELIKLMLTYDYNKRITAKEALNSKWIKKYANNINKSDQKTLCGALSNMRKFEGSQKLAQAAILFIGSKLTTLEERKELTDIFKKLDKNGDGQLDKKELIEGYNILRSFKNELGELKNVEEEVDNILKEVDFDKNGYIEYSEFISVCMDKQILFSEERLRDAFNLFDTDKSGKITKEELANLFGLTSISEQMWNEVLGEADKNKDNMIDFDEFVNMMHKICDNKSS
In assay [6] the target is Plasmodium falciparum protein kinase 6 (PK6, PF3D7_1337100) (UniProt Q8IDW1). The assay is described as follows: PfPK6 kinase inhibitors, biochemical, TCAMS library (AID 1159586). The following applies: recombinant PfPK6, Kinase-Glo ATP depletion luminescence.
Sequence of Plasmodium falciparum protein kinase 6 (PK6, PF3D7_1337100) (Q8IDW1 1-305): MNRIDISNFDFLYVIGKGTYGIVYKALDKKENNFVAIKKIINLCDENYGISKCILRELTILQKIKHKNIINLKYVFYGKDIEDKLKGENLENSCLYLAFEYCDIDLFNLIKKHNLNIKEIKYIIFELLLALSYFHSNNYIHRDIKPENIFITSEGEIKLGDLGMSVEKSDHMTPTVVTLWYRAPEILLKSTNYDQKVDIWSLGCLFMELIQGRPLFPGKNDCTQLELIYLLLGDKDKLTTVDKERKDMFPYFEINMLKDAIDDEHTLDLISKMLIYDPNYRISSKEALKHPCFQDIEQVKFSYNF
Assay [7] addresses Protein kinase 7 (PK7), Plasmodium falciparum 3D7 (PF3D7_0213400) (UniProt Q7YTF7). In words: inhibition of Plasmodium PK7 catalytic activity – biochemical, TCAMS antimalarial set, Kinase-Glo luminescence (AID 1159587). The following applies: recombinant PfPK7, Kinase-Glo ATP depletion luminescence.
In assay [8] the target is Calcium-dependent protein kinase 4 (Plasmodium falciparum (isolate 3D7)) (UniProt Q8IBS5). In words: PfCDPK4 kinase inhibitors, biochemical, TCAMS library (AID 1159588; cut-off not given, nearly all actives have IC50 up to about 0.91 µM). The following applies: recombinant PfCDPK4, Kinase-Glo ATP depletion luminescence.
Sequence of Calcium-dependent protein kinase 4 (Plasmodium falciparum (isolate 3D7)) (Q8IBS5 whole entry, looked up): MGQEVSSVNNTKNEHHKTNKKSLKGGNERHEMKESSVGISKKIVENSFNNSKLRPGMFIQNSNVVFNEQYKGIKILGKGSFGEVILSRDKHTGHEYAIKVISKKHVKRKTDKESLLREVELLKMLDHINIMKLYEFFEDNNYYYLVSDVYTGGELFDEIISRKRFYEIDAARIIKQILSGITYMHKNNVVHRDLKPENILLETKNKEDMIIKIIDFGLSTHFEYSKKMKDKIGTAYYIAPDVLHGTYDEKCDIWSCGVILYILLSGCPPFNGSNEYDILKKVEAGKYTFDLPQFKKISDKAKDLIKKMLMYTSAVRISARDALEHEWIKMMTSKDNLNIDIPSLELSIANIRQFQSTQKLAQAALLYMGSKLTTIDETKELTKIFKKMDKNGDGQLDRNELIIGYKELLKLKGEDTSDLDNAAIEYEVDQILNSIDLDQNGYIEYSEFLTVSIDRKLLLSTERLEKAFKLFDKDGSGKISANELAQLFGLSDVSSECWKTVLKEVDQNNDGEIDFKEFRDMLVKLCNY

A number with no mark means an inactive call. For some of these results: Results with a measured potency or affinity are listed apart. Activity calls are given as the source filed them. Unless noted, the rule behind the calls is not given here.

Sequence of L-lactate dehydrogenase (Plasmodium falciparum (isolate CDC / Honduras)) (Q27743 whole entry, looked up): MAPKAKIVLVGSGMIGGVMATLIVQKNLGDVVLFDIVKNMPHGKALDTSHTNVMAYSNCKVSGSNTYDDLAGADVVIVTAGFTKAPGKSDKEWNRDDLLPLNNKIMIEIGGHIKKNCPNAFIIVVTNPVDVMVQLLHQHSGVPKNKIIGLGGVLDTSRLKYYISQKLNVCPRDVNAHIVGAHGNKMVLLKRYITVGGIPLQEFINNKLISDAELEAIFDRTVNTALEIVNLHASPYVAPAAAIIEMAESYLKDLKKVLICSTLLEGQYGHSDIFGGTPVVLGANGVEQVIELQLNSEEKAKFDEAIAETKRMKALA
Sequence of Protein kinase 7 (PK7), Plasmodium falciparum 3D7 (PF3D7_0213400) (Q7YTF7 1-343): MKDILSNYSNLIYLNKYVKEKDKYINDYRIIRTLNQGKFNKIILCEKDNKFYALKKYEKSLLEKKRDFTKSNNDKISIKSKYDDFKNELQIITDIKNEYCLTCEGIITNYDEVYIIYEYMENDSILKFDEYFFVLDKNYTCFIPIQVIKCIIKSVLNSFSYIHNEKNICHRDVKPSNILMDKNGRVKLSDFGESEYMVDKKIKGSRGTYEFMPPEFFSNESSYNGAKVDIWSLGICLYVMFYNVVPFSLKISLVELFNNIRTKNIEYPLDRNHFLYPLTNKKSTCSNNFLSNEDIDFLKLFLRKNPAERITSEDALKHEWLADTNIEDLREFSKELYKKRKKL

Usually inhibition stands for the drop in the measured response relative to a control, in per cent. Take `CC1CCN(CC[C@H]2CCCN2S(=O)(=O)c2cccc(NC(=O)c3ccc(-c4ccc(Cl)cc4)o3)c2)CC1`: the growth inhibition in assay [1] is 65% (active); in assay [4], 101% (active). In addition, the figures for the inhibition in assay [2] and in assay [3] were 45% and 3%, respectively. Further, the result in assay [5], in assay [6], in assay [7] and in assay [8] was inactive.

Regarding `COC(=O)c1cccc(NC(=O)NCCNc2ccnc(Nc3ccc(F)cc3)n2)c1`, the growth inhibition was 5% in assay [1] and 93% (active) in assay [4]. The inhibition was 10% in assay [2] and -6% in assay [3]. The result in assay [5], in assay [6], in assay [7] and in assay [8] was inactive.

`CCOC(=O)c1[nH]c(-c2cccc(F)c2)nc1N`: the growth inhibition in assay [1] was 2%; in assay [4], 98% (active). For the same compound, the inhibition was 0% in assay [2] and 9% in assay [3]. For the same compound, the result in assay [5], in assay [6], in assay [7] and in assay [8] was inactive.

As for `CCCC(=O)Nc1ccc(Nc2nc(C)cc(N3CCCC3)n2)cc1`, the growth inhibition is 46% in assay [1] and 100% (active) in assay [4]. Further, the inhibition in assay [2] was 31%; in assay [3], 4%. Also, the result in assay [5], in assay [6], in assay [7] and in assay [8] was inactive.

Regarding `COc1cc(C(=O)NC2CCN(Cc3ccccc3)CC2)ccc1-c1cc2cc(Cl)c(Cl)cc2[nH]1`, the growth inhibition in assay [1] is 101% (active); in assay [4], 102% (active). Also, the inhibition is 33% in assay [2] and 5% in assay [3]. Moreover, the outcome in assay [5], in assay [6], in assay [7] and in assay [8] was inactive.

Consider `O=C(NC(CCCN1CCC(c2ccccc2)CC1)c1ccc(Cl)c(Cl)c1)c1cc(C(F)(F)F)cc(C(F)(F)F)c1` (stereo not given), for which the values for the growth inhibition in assay [1] and in assay [4] were 87% (active) and 92% (active), respectively. Also, the inhibition in assay [2] is 33%; in assay [3], 3%. The result in assay [5], in assay [6], in assay [7] and in assay [8] was inactive.

With `O=C(Nc1cccc(CN2CCCN(Cc3ccsc3)CC2)c1)c1ccc(Cl)c(Cl)c1`, the figures for the growth inhibition in assay [1] and in assay [4] were 20% and 98% (active), respectively. The inhibition in assay [2] was 36%; in assay [3], 4%. The outcome in assay [5], in assay [6], in assay [7] and in assay [8] was inactive.

In the case of `CCCN(CCCCCCN(CCC)CCc1ccc(O)c(O)c1)CCc1ccc(O)cc1`, the growth inhibition in assay [1] is 5%; in assay [4], 90% (active). In addition, the inhibition in assay [2] is 0%; in assay [3] it was -1%. The result in assay [5], in assay [6], in assay [7] and in assay [8] was inactive.

As for `CCNc1cc(C)nc(Nc2ccc(C)cc2)n1`, the growth inhibition in assay [1] was 85% (active); in assay [4] it was 102% (active). Also, the inhibition in assay [2] is 12%; in assay [3], 3%. For the same compound, the outcome in assay [5], in assay [6], in assay [7] and in assay [8] was inactive.

Turning to `CCNc1cc(C(=O)N[C@@H](Cc2ccccc2)[C@H](O)CNC2(CC(C)C)CC2)cc(N2CCCCS2(=O)=O)c1`, the growth inhibition in assay [1] is 29%; in assay [4], 87% (active). Also, the inhibition in assay [2] is -3%; in assay [3] it was -5%. The result in assay [5], in assay [6], in assay [7] and in assay [8] was inactive.

In the case of `CN1CCN(CC(=O)Nc2ccc(-c3cccc(-c4nc5ccc(C(F)(F)F)cc5[nH]4)c3)cc2)CC1`, the growth inhibition was 93% (active) in assay [1] and 101% (active) in assay [4]. Also, the figures for the inhibition in assay [2] and in assay [3] were 45% and -5%, respectively. The result in assay [5], in assay [6], in assay [7] and in assay [8] was inactive.

For `COc1ccc(CCNCCCCCNCCCc2ccc(Cl)cc2)cc1OC`, the growth inhibition was 2% in assay [1] and 101% (active) in assay [4]. The inhibition in assay [2] was 24%; in assay [3], 2%. Further, the result in assay [5], in assay [6], in assay [7] and in assay [8] was inactive.

As to `COc1ccc2nccc([C@@H](O)CN3CCC(NC(=O)C(=Cc4ccc(C#N)cc4)c4ccc(-c5ccccc5)cc4)CC3)c2c1`, the growth inhibition in assay [1] is 84% (active); in assay [4], 101% (active). Besides, the results for the inhibition in assay [2] and in assay [3] were 5% and -5%, respectively. Further, the outcome in assay [5], in assay [6], in assay [7] and in assay [8] was inactive.

For the compound `CC(=O)c1ccc(-c2cccc3c(CC(=O)Nc4ccc5nccc(N6CCN(C)CC6)c5c4)cccc23)cc1`, the growth inhibition in assay [1] was 96% (active); in assay [4], 101% (active). Further, the inhibition in assay [2] was 3%; in assay [3] it was -11%. Besides, the outcome in assay [5], in assay [6], in assay [7] and in assay [8] was inactive.

Consider `Cc1cccc(CN2CCCN(Cc3ccc(C(=O)Nc4ccc(C(C)(C)C)cc4)cc3)CC2)c1`, for which the growth inhibition is 4% in assay [1] and 97% (active) in assay [4]. The results for the inhibition in assay [2] and in assay [3] were 57% (active) and -7%, respectively. The result in assay [5], in assay [6], in assay [7] and in assay [8] was inactive.

For the compound `CC(C)COc1cc(C(=O)Nc2cnc3ccccc3c2)ccc1[N+](=O)[O-]`, the growth inhibition in assay [1] was 56% (active); in assay [4], 97% (active). The values for the inhibition in assay [2] and in assay [3] were 19% and -1%, respectively. For the same compound, the result in assay [5], in assay [6], in assay [7] and in assay [8] was inactive.

For `Cc1cc(N[C@@H](Cc2ccccc2)C(=O)NCc2cccc(F)c2)nc(NCCCOC(C)C)n1`, the growth inhibition in assay [1] was 94% (active); in assay [4], 101% (active). For the same compound, the inhibition in assay [2] is 10%; in assay [3], -2%. Besides, the result in assay [5], in assay [6], in assay [7] and in assay [8] was inactive.

`C[C@@H](COc1ccc(-c2ccccc2)cc1)CON1C(N)=NC(N)=NC1(C)C`: the growth inhibition in assay [1] and in assay [4] was 96% (active) each time. The inhibition in assay [2] is 62% (active); in assay [3] it was 3%. The result in assay [5], in assay [6], in assay [7] and in assay [8] was inactive.

As to `CCCCCCNC(=O)C1Cc2c([nH]c3ccc(F)cc23)C2(CCN(Cc3ccccc3)CC2)N1` (stereo not given), the growth inhibition in assay [1] is 39%; in assay [4], 97% (active). In addition, the inhibition is 11% in assay [2] and -1% in assay [3]. Further, the outcome in assay [5], in assay [6], in assay [7] and in assay [8] was inactive.

Regarding `NS(=O)(=O)c1cccc(-c2ccc3c(=O)[nH]cnc3c2)c1`, the growth inhibition in assay [1] is 100% (active); in assay [4], 99% (active). Also, the inhibition is 6% in assay [2] and 4% in assay [3]. Moreover, the result in assay [5], in assay [6], in assay [7] and in assay [8] was inactive.
